# Compound activity (PubChem)
# ClpP mod = qHTS Assay for Activators of ClpP; ATP-dependent Clp protease proteolytic subunit (Bacillus subtilis (strain 168)), P80244; purified B. subtilis ClpP, FRET peptide cleavage, 20 min; Potency, µM (titrated, usually from 57.5 µM), without a hit: at the highest dose activity change, negative = active; 1.9% of 340,000 active; AID 651965, 2013; active means well fitted falling curve with a large enough effect; inconclusive means small, poorly fitted or top-dose-only effect; inactive means no such curve, though single readings can be large or run the other way; further: potency means the concentration at half of the fitted maximal effect; the source files actives as falling curves though it sought activators and does not explain the sign; nearly all actives have a fitted effect of over 65% in size
# Target sequence (P80244 whole entry, looked up): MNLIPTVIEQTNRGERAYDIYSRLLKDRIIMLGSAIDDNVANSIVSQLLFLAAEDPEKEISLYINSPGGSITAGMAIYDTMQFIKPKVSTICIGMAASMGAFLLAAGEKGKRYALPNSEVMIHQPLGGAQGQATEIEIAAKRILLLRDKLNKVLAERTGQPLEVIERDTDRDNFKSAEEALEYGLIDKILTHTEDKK
#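 Purified B. subtilis ClpP, 10 microg/mL final in Tris/HCl pH8 with KCl, BSA, glycerol and Tween-20, cleaved an Abz/nitrotyrosine-quenched decapeptide. Fluorescence (ex 320, em 430) was read at 0 and 20 min at room temperature. Delta was normalized to 5.8 microM ADEP and DMSO/no-enzyme controls.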
# D3 antag = D3 dopamine receptor (human) antagonism. P35462. D3R cells, DiscoveRx beta-arrestin luminescence, antagonist mode; active compounds read low. max response, negative = inhibition, %. 2.5% of 360,000 active; in the data active means max response below about -50%; inconclusive means no clear call, values can overlap the other calls; further: on the % scale 0 is the no-effect control and ±100 the full control effect
# Target sequence (P35462 whole entry, looked up): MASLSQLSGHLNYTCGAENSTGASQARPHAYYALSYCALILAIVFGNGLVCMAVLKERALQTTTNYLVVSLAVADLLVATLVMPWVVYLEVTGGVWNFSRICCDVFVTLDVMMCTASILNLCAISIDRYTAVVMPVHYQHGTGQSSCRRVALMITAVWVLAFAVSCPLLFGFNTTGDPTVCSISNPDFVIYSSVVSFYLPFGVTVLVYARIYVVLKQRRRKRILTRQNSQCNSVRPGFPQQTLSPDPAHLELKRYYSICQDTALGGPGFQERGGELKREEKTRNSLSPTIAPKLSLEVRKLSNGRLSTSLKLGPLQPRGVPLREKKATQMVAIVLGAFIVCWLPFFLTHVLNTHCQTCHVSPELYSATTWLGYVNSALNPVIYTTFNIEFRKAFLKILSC
#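 Cells plated overnight at 1500 cells/well, then exposed to library compounds with dopamine controls for 90 minutes at 37 degrees C. DiscoveRx reagent added for 30–60 minutes at room temperature; luminescence read, quantitative HTS format.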
# TDP1 cell noCPT = qHTS for Inhibitors of human tyrosyl-DNA phosphodiesterase 1 (TDP1): qHTS in cells in absence of CPT; AID 686978, 2013; Potency, µM (highest dose often 46.2 µM), without a hit: top-dose activity change, negative = growth inhibition, most hits filed as inhibitors; DT40 Tdp1-/- hTDP1 cells, no CPT, ATP luminescence, 48 h; 15% of 420,000 active; further: potency means the concentration at half of the fitted maximal effect; on the % scale 0 is the no-effect control and ±100 the full control effect; nearly all actives have a fitted effect of over 55% in size
#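 Stably hTDP1-transfected Tdp1-null chicken DT40 cells were treated with library compounds minus camptothecin and grown for at least 48 hr at 37 °C, after which cellular ATP was quantified by luminescence.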
# IL-1B inflam inh = inflammasome signaling inhibition, IL-1 beta readout | activity change, % at 57.5 µM | 4.7% of 360,000 active | AID 743279 | THP-1 LPS/ATP IL-1B secretion, AlphaLISA, 16 h; active compounds read low; in the data active means activity change below about -50%; inconclusive means mostly about -30% to -49%; further: on the % scale 0 is the no-effect control and ±100 the full control effect
#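 Secreted IL-1B measured by AlphaLISA bead assay after 16 h compound exposure of THP-1 cells; compounds (final up to 57.5 uM) added 1 h before LPS (250 ng/mL) and ATP (1.25 mM) stimulation; lower signal means less secretion.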
# TDP1 cell CPT = growth inhibition of DT40 Tdp1-/-;hTDP1 cells with camptothecin (screen for TDP1 inhibitors); 12% of 420,000 active; chicken DT40 Tdp1-/-;hTDP1 cells + 20 nM CPT, ATP luminescence, 48 h; AID 686979; Potency, µM (titrated, usually from 46.2 µM), for the others: top-dose activity change, negative = growth inhibition, hits mostly inhibitors; further: potency means the concentration at half of the fitted maximal effect; on the % scale 0 is the no-effect control and ±100 the full control effect; nearly all actives have a fitted effect of over 55% in size
#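 Chicken DT40 Tdp1-/- cells stably complemented with human TDP1 were seeded at 400 cells/well in medium containing 20 nM camptothecin, exposed to pin-transferred compounds, and grown at 37 °C for at least 48 hr. Viability was read as ATP luminescence.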
# DRD3 agonist = activates the human D3 dopamine receptor; 0.58% of 410,000 active; P35462; D3R DiscoveRx beta-arrestin cells, luminescence, 90 min; AID 652048; max activation, %; in the data active means max activation above about 30%; further: 0% is about no effect
#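 Cells at 1500/well, incubated overnight, then treated with pinned compounds (dopamine as control) for 90 min at 37 degrees C. DiscoveRx reagent added for 30 - 60 minutes at room temperature; luminescence read.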
# Starred values were filed as active, the others as inactive; ? = inconclusive; / = not tested or not shown; [ ] = dose if it differs, or a comment. Rows were chosen to be rich in hits. Some 21% of all compounds tested hit in one or more screens of this group. Unless noted, the call rests on the fitted dose curve; in most records, active means well fitted inhibition curve with a large enough effect; inconclusive means small, poorly fitted or top-dose-only effect; inactive means flat fitted curve, though single readings scatter.
SMILES,ClpP mod,D3 antag,TDP1 cell noCPT,IL-1B inflam inh,TDP1 cell CPT,DRD3 agonist
O=C(NCCc1ccccc1C(F)(F)F)c1cc(COc2ccccc2)on1,1%,0,16µM*,-5,16µM*,-9
O=C(Nc1ccc(Cl)cc1F)c1cccc2ccccc12,/,15,?,0,?,6
CCCCCn1c(=O)[nH]c2cc(C(=O)Nc3cc(OC)cc(OC)c3)ccc2c1=O,-4%,/,23µM*,/,13µM*,-4
CCCc1cc(=O)[nH]c(-n2[nH]c3c(c2=O)CCCC3)n1,-10%,-4,21µM*,34,16µM*,0
Cc1ccnc2c(Cl)cccc12,-2%,/,1%,/,?,/
Cc1ccc(C(=O)Nc2cccc(C(=O)O)c2)cc1S(=O)(=O)N1CCOCC1,0%,13,-1%,10,8%,3
O=c1c2ccccc2[nH]c(=S)n1Cc1ccccc1,/,2,5%,15,2%,-7
Cc1ccc(S(=O)(=O)N2CCN(C(=O)CSc3ccccn3)CC2)c(C)c1,-2%,-15,-85%,-1,?,-11
CCN(CC)c1ccc(NC(=O)c2cc(C)nc3c2c(C)nn3-c2ccc(C)cc2)c(C)c1,-3%,/,?,/,?,-19
COCCCn1c(CCC(=O)O)ccc1-c1cccs1,?,-55*,-26%,9,-16%,-4
Cc1cccc(/C=N/NC(=O)c2cccc([N+](=O)[O-])c2)n1,/,-50*,21µM*,-10,18µM*,-23
COc1ccc(-c2nc(-c3ccccn3)nc(N3CCN(C)CC3)c2C#N)cc1,/,1,1%,?,-2%,0
O=C(O)CC(NC(=O)/C(=C/c1ccccc1)NC(=O)c1ccccc1)c1ccccc1 (configuration not stated),/,2,0%,3,7%,-4
CCN(CC(=O)Nc1cccc(C(C)=O)c1)S(=O)(=O)c1ccc(OC)cc1,-3%,-2,?,4,2%,-12
Cc1cnn(CCC(=O)NNC(=S)NCC(C)C)c1,1%,6,26µM*,-8,?,-8
Cc1ccc(S(=O)(=O)N2CCN(S(=O)(=O)c3ccccc3)C2c2ccc(N(C)C)cc2)cc1 (configuration not stated),-3%,2,?,10,16µM*,0
CCc1noc(C)c1C(=O)OCC(=O)c1ccc(NC(C)=O)cc1F,/,12,21µM*,26,?,-5
COCCn1c(SCC(=O)Nc2cccc(C(=O)OC)c2)nc2ccccc2c1=O,-4%,16,?,35,21µM*,-2
CN(C)C(=O)c1cccc(-c2cc(NC=O)c3ncc(-c4ccc(F)c(Cl)c4)n3c2)c1,-24%,31,23µM*,60,16µM*,-7
Cc1ccc(Cn2c(=O)n(Cc3ccccc3Cl)c(=O)c3ccccc32)cc1,-2%,/,3%,/,3%,5
O=C(NCCN1C(=O)S/C(=C\c2ccc(Cl)c(Cl)c2)C1=O)c1ccc2c(c1)C(=O)N(Cc1ccncc1)C2=O,-6%,20,12µM*,?,13µM*,4
CC1(C)CC(=O)c2c(O)cc(OCC(=O)Nc3ccc(CCO)cc3)cc2O1,2%,17,21µM*,-13,15µM*,34*
C[C@@H](CN=[N+]=[N-])CN1CC[C@H](NC(=O)OCc2ccccc2)CCC1=O,0%,6,?,20,?,2
CC(C)(C)c1ccc(-c2nc3cc(NC(=O)c4cccc(Br)c4)ccc3o2)cc1,-1%,/,4.6µM*,/,?,-11
O=C(C1CN(C(=O)c2cc3cc(Cl)ccc3o2)c2ccccc2O1)N1CCCCC1 (configuration not stated),4%,6,?,-26,?,2
SMILES,ClpP mod,D3 antag,TDP1 cell noCPT,IL-1B inflam inh,TDP1 cell CPT,DRD3 agonist
Cn1nc(C(=O)Nc2cccnc2)c2ccccc2c1=O,1%,9,?,-16,?,2
Nc1cc2cccnc2cc1Cl,/,-14,3%,5,-14%,-5
COc1cc(OC)c2c(-c3cccc(-c4ccc(OC(F)(F)F)cc4)c3)cc(=O)oc2c1,-5%,-9,?,21,?,16
Cc1ccc(C)c(N2CCN(C(=O)c3cccc(-n4c(C)nc5cccnc54)c3)CC2)c1,0%,/,13µM*,/,7.3µM*,7
CC(C)c1ccc(N=C2N=C(N)c3ccccc32)cc1,/,-6,?,-96*,?,-5
Cc1ccc(S(=O)(=O)n2cc(-c3ccccc3)c3ccccc32)cc1,-1%,?,2.3µM*,69,3.7µM*,-29
CCCN(CCC)C(=O)c1cc(-c2ccc3c(c2)OCO3)nc2ccccc12,?,45,15µM*,-14,15µM*,2
Cc1nn(C)c2c1c(-c1ccccc1)cc(=O)n2CC(=O)NC(C)(C)C,4%,/,?,/,?,-5
Cc1cccc(-c2noc(CN(C(=O)c3c(-c4ccccc4Cl)noc3C)C(C)C)n2)c1,1%,25,18µM*,-14,21µM*,5
CC(=O)Nc1ccc(OCC(O)Cn2c(C)nc3ccccc32)cc1 (configuration not stated),-3%,16,?,13,?,-2
N#Cc1ccccc1OCC(=O)NC1CCCCCC1,1%,-25,?,-20,?,-14
Cc1ccc(Nc2ccc(N3CCN(C(=O)c4ccc([N+](=O)[O-])cc4)CC3)nn2)cc1,2%,/,23µM*,/,?,0
CCCCCCCCCCCCCCCC[n+]1cccc2ccccc21,-8%,3,0.23µM*,-102*,0.41µM*,1
CN1CCN(c2nc(Nc3cccc(C(F)(F)F)c3)nc(N3CCOCC3)n2)CC1,1%,-98*,?,-59*,?,-30
Cc1cccc(N2C(=O)c3cccc4c(N(C)CCO)ccc(c34)C2=O)c1,?,-9,18µM*,34,?,-9
CS(=O)(=O)Nc1cccc(NC(=O)c2cccc3c(-c4cccc(C(N)=O)c4)coc23)c1,-8%,28,?,?,18µM*,4
